Measured values as given in PubChem BioAssay (NCATS).
Values without a mark were called inactive. Results filed as inconclusive are left out. Activity calls are given as the source filed them. Unless noted, calls come from the whole dose curve; as a rule, active = well fitted curve in either direction with a large enough effect (not every such curve was filed as active); inconclusive = small, poorly fitted or top-dose-only effect, or another doubt; inactive = flat fitted curve, though single readings scatter.

Legend:
[1] = AP1 Signaling Pathway (AID 357); details: ME-180 AP-1-bla reporter, EGF-induced, beta-lactamase ratio, 5 h; at 17.2 µM (top of the series) unless noted;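 note: ME-180 reporter cells stimulated with EGF at its EC50 level; % is set by controls: 0 for no effect and ±100 for the full control effect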
Outline: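 Modulation of EGF-driven AP-1 transcription was assessed with a beta-lactamase reporter in ME-180 cells. Compound and EC50 EGF were co-incubated 5 hours at 37 °C before 2.5-hour CCF4 loading at room temperature and dual-emission reading.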

[2] = NFAT Signaling Pathway (AID 444); details: Jurkat NFAT-bla M1, carbachol, beta-lactamase ratio, 5 h; at 17.2 µM (top of the series) unless noted;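 note: carbachol stimulus at about its EC50 of 1 µM final; % is set by controls: 0 for no effect and ±100 for the full control effect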
Outline: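 Jurkat cells carrying an NFAT-driven β-lactamase reporter and co-transfected muscarinic M1 receptor were treated with compound plus carbachol (1 uM final, an EC50 level) for 5 h at 37 °C. CCF4 loading followed for 1 h at RT; 460/530 nm ratio gave %activity.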

[3] = Stat Signaling Pathway (AID 446); details: ME-180 SIE beta-lactamase reporter, IL-6 stimulated, 5 h; at 17.2 µM (top of the series) unless noted;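 note: ME-180 cervical cancer cells given 40 pM IL-6 alongside compound; SIE-controlled beta-lactamase reporter measured as 460/530 nm FRET emission ratio; % is set by controls: 0 for no effect and ±100 for the full control effect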
Outline: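 ME-180 SIE-bla cells; overnight plating; cpd + IL-6 40 pM, 5 h, 37 C; LiveBLAzer 2.5 h RT; 460/530 nm emission ratio. Normalized to 300 pM IL-6 and 125 nM JAK inhibitor controls.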

[4] = molecular target: Glucocorticoid receptor (Homo sapiens) (UniProt P04150); assay: GR-GFP Redistribution (AID 450;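 active = compounds whose dose series gives a full or clear partial fitted curve of increased nuclear translocation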; note: potency is the fitted concentration of half-maximal effect)
Glucocorticoid receptor (Homo sapiens), sequence (P04150 whole entry, looked up): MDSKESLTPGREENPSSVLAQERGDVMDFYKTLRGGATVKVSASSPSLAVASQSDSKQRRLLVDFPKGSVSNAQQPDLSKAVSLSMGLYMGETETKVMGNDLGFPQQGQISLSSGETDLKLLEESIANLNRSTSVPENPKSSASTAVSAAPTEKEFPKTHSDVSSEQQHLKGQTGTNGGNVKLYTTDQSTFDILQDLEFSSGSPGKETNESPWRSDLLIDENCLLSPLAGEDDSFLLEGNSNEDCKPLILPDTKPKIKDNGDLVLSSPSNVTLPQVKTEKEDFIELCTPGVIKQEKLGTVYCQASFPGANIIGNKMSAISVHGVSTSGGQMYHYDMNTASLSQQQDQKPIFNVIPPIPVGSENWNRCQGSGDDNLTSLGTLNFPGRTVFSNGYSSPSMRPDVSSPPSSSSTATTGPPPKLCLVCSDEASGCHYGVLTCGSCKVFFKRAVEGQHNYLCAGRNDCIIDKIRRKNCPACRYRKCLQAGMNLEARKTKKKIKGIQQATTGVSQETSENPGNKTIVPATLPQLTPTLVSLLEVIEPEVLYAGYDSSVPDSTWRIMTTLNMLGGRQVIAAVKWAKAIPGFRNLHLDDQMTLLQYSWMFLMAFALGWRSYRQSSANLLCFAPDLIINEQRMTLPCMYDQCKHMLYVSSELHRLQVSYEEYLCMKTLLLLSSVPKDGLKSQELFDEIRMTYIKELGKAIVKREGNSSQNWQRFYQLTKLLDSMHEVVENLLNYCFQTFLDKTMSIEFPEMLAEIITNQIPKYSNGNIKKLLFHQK

Row | Structure (SMILES) | activity change, negative = inhibition [1] | activity change, negative = inhibition [2] | activity, negative = inhibition [3] | Potency [4]
1 | Cc1[nH]nc2c1C(CCc1ccccc1)C(C#N)=C(N)O2 (centres undefined) | -6.35% | 10.3% | -1.82% | > 20.6 µM
2 | CCOC(=O)c1c(CN2CCN(CCO)CC2)n(C)c2cc(Br)c(OC)cc12 | 19.8% | 29.2% | -13.7% | > 20.6 µM
3 | CCN(CC)CCCC1(CN)OCCc2ccccc21 (centres undefined) | 19.8% | -16.2% | 8.19% | > 20.6 µM
4 | Cc1ccc(CC2CC(=O)N(c3ccc4c(c3)OCCO4)C2=O)cc1 (centres undefined) | -5.59% | 4.5% | 0.576% | > 20.6 µM
5 | COc1ccc(OCC(=O)N2CCN(C(=O)c3cccc4ccccc34)CC2)cc1 | -4.98% | 5.36% | -1.16% | > 20.6 µM
6 | CC(=O)N[C@H]1C[C@@H]1c1ccccc1 | 5.08% | -8.6% | 12.8% | > 20.6 µM
7 | CCCOc1ccc(/C(O)=C2/C(=O)C(=O)N(CCCn3ccnc3)C2c2cccs2)cc1 (centres undefined) | -14.1% | 2.88% | 6% | > 20.6 µM
8 | CCCCOc1ccccc1C(=O)NCCCCCC(=O)O | 10.2% | 11.6% | 2.29% | > 20.6 µM
9 | Nc1ccc2oc(-c3ccccc3Cl)nc2c1 | -0.869% | 15.3% | 2.57% | > 20.6 µM
10 | CC1(C)Cc2c(sc3[nH]c(=S)n(Cc4ccco4)c(=O)c23)CO1 | -2.74% | -5.17% | -8.92% | > 20.6 µM
11 | Cc1nc(Nc2ncc3c(n2)CC(C)(C)CC3=O)nc2ccccc12 | -5.98% | 10.6% | -25% | > 20.6 µM
12 | C=CCNc1nc(-c2ccc(O)c(C(N)=O)c2)cs1 | -14.5% | 25.2% | -12.3% | > 20.6 µM
13 | CCSc1nnc(NC(NC(=O)c2ccco2)(C(F)(F)F)C(F)(F)F)s1 | 15.1% | -7.65% | 3.98% | > 20.6 µM
14 | CCCCCOc1ccc(C(=O)NCC(=O)NCC(=O)OCC)cc1 | -2.64% | -2.75% | -0.468% | > 20.6 µM
15 | COc1ccc(-c2c3c([nH]c(=S)c2C#N)CCC3)cc1 | 22.9% | -5.23% | -7.04% | > 20.6 µM
16 | Oc1ccccc1-c1nc(NCCN2CCOCC2)c2ccccc2n1 | -13.2% | 25.8% | -12.5% | > 20.6 µM
17 | COc1ccc(C(=O)Cn2c(Br)nc3c2c(=O)n(C)c(=O)n3C)cc1OC | 7.09% | 25.7% | 0.59% | > 20.6 µM
18 | CCOC(=O)c1cc(C)n(Cc2cccc(OC)c2OC)c1C | -16.9% | -21.6% | -14.9% | > 20.6 µM
19 | CN1CCc2c(n(CC(O)CN3C(=O)c4ccccc4S3(=O)=O)c3ccccc23)C1=O (centres undefined) | 27.1% | 6.52% | -6.51% | > 20.6 µM
20 | Cc1cc(C)n(CC(=O)n2c3c(c4ccccc42)CCCC3)n1 | 5.13% | 0.496% | 9.09% | > 20.6 µM
21 | CC1(C)Cc2c(sc3ncn4nnnc4c23)CO1 | -0.575% | 0.343% | 2.69% | > 20.6 µM
22 | COC(=O)CSCC(=O)Nc1cc2c(cc1C(C)=O)OCO2 | -1.75% | 29.7% | 9.85% | > 20.6 µM
23 | Cc1[nH]c(=O)[nH]c(=O)c1S(=O)(=O)N1CCCC1 | 11.7% | -7.3% | 12% | > 20.6 µM
24 | CC(=O)[C@H]1[C@@H]2C(=O)N(c3cccc(Cl)c3)C(=O)[C@@H]2[C@H]2c3ccccc3C=CN21 | -11% | -7.09% | -13.6% | > 20.6 µM
25 | COCC(C)Nc1ncnc2c1cnn2-c1ccc(Cl)cc1 (centres undefined) | -23.7% | -6.38% | -3.72% | > 20.6 µM
26 | CCCCNC(=O)N1CCOCCOCCN(C(=O)NCCCC)CCOCCOCC1 | 3.89% | 5.69% | -1.16% | > 20.6 µM

Row | Structure (SMILES) | activity change, negative = inhibition [1] | activity change, negative = inhibition [2] | activity, negative = inhibition [3] | Potency [4]
27 | O=c1cc(O)nc2n1CCCS2 | 5% | -0.525% | -1.13% | > 20.6 µM
28 | Cc1cc(=O)oc(C)c1C(=O)n1nc(C)c2c1C[C@@H]1[C@H]2C1(C)C | -2.2% | -1.13% | -1.83% | > 20.6 µM
29 | COCCNC(=O)C(C#N)c1nc2ccccc2nc1N1CCN(Cc2ccc3c(c2)OCO3)CC1 (centres undefined) | -20.2% | -26.8% | 4.46% | > 20.6 µM
30 | CC(=O)N1CCN(C2c3cccc4cccc(c34)C2NS(=O)(=O)c2ccccc2)CC1 (centres undefined) | -3.48% | -9.38% | 2.23% | > 20.6 µM
31 | CN1c2ccccc2N(C)C1c1c(O)ccc2ccccc12 | -1.37% | -27.9% | -4.67% | > 20.6 µM
32 | COC(=O)CCc1c(C)[nH]c(C(=O)OCc2ccccc2)c1C | -13.9% | -4.78% | 5.36% | > 20.6 µM
33 | COc1ccc(C2C=C(c3ccc(Cl)cc3)Nc3nc(NC(C)=O)nn32)cc1 (centres undefined) | -15.6% | -13.4% | -9.52% | > 20.6 µM
34 | CC(=O)[C@@]1(O)CC[C@H]2[C@@H]3CCC4=CC(=O)CC[C@]4(C)[C@H]3[C@@H](O)C[C@@]21C | 3.13% | -20.8% | 4.29% | 0.0133 µM (active)
35 | C=CCOC(=O)C1=C(C)NC(SCC(=O)Nc2ccc(C)c(Cl)c2)=C(C#N)C1c1ccco1 (centres undefined) | -4.79% | 7.32% | 6.22% | > 20.6 µM
36 | COc1ccc(/C=C(/C#N)c2cccnc2)cc1OC | -13.8% | -0.696% | 5.95% | > 20.6 µM
37 | COc1nnnc2c1sc1nc(N3CCOCC3)c3c(c12)CC(C)(C)OC3 | -3.49% | -9.1% | -7.42% | > 20.6 µM
38 | Cn1c(=O)c2c(nc(NCc3ccco3)n2Cc2ccccc2Cl)n(C)c1=O | 16.7% | 2.77% | -14.8% | > 20.6 µM
39 | Cc1ccc(C#N)c(SCc2cc3c(cc2Cl)OCO3)n1 | 12.7% | -1.4% | 4.71% | > 20.6 µM
40 | Oc1ccc2c(c1)C1CCCC1(N1CCOCC1)O2 (centres undefined) | -13.6% | 16.1% | 2.31% | > 20.6 µM
41 | CCOc1c(C)cc2[nH]c(CCC(=O)O)nc2c1C | 7.73% | -1.66% | 7.03% | > 20.6 µM
42 | Cc1cc2c(c(=O)o1)C(Cc1ccccc1)C(C#N)=C(N)O2 (centres undefined) | 4.23% | 9.9% | -12.4% | > 20.6 µM
43 | COc1cccc(C2=CC(c3ccccc3)n3ncnc3N2)c1 (centres undefined) | -21.4% | -15.1% | -5.76% | > 20.6 µM
44 | N#Cc1nc(COc2ccccc2F)oc1NCCCn1ccnc1 | -26.4% | -21.7% | 5.2% | > 20.6 µM
45 | COc1cccc(NC(=O)CSC2=C(C#N)C(c3ccco3)C3=C(CCCC3=O)N2)c1 (centres undefined) | -18.7% | -16% | -7.07% | > 20.6 µM
46 | CCOC(=O)Cc1[nH]nc2c1C(c1cc(OC)ccc1OC)C(C#N)=C(N)O2 (centres undefined) | -11.5% | -0.329% | -9.93% | > 20.6 µM
47 | Cc1cc(NC(CC(C)C)C(=O)O)nc(Cc2ccccc2)n1 (centres undefined) | 0.713% | 7.49% | 5.49% | > 20.6 µM
48 | COc1ccc(OC)c2c1CCC2=O | -7.3% | -3.76% | 6.79% | > 20.6 µM
49 | CCOC(=O)CSc1nc(-c2ccc3c(c2)OCO3)ccc1C#N | 7.89% | 18.5% | 4.79% | > 20.6 µM
50 | O=S(=O)(c1cccc2nsnc12)N1CCN(C/C=C/c2ccccc2)CC1 | -6.7% | -13.3% | -15.9% | > 20.6 µM
51 | C=CCN1C(=O)CC(C(=O)NC)SC1=Nc1ccc(C(=O)OCC)cc1 (centres undefined) | -3.69% | 16.7% | -3.3% | > 20.6 µM
